{"source": "PubChem BioAssay AID504845", "about": "(National Center for Advancing Translational Sciences (NCATS), 2011)", "note": "Values joined by “and” are separate entries in the source; they are usually repeats but may differ in a detail not shown here. Equal values may be shown once. Screen size: about 390,000 compounds; about 150 (0.038%) were called active. A call without a number means that no potency is given here. Roughly 3% stayed inconclusive and do not appear here. Calls come from the whole dose curve; as a rule, active = well fitted inhibition curve with a large enough effect; inconclusive = small, poorly fitted or top-dose-only effect; inactive = no such curve, though single readings can be large or run the other way. For the sample, actives were picked, then their nearest neighbours and some compounds at random. A structure can be active in one record and inactive in another. Potency is the fitted concentration of half-maximal effect.", "data": [{"molecular_target": "Regulator of G-protein signaling 4 (Homo sapiens) (UniProt P49798)", "sequence (P49798 whole entry, looked up)": "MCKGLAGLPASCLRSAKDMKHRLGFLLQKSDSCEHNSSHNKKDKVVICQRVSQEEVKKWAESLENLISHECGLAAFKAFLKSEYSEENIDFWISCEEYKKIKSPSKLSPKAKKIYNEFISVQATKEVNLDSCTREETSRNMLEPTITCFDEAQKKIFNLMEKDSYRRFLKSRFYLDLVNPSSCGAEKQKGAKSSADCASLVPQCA", "assay": "Inhibitors of Regulator of G Protein Signaling (RGS) 4: qHTS; note: nearly all actives have a fitted effect of over 75% in size", "conditions": "Transcreener GDP fluorescence polarization, RGS4-accelerated GTP hydrolysis; series mostly up to 114 µM", "outline": "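MLSMR compounds (23 nl, pin-transferred) preincubated 10 min at room temperature with a 500nM (2x) first reagent, then RGS4 at 900nM (2x) plus Transcreener GDP mix added; fluorescence polarization (620/688 nm) read before and after 90 min at 30 °C.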", "values": [{"molecule": "COc1ccc(CC(=O)NCCc2sc3nc(-c4ccc(OC)cc4)nn3c2C)cc1", "Potency": "inactive"}, {"molecule": "CCCCCCn1nnc2sc(-c3ccccc3)cc2c1=O", "Potency": "inactive"}, {"molecule": "CCOc1ccccc1CNC(=O)Nc1cn(CC(C)C)c(=O)c2ccccc12", "Potency": "inactive"}, {"molecule": "CC[C@@H]1Cc2cc(O)ccc2C2=C1c1ccc(O)cc1C[C@H]2CC", "Potency": "inactive and 23.8 µM (active)"}, {"molecule": "Cc1cccc(-c2cc(=O)c3cc(C)ccc3o2)c1", "Potency": "inactive"}, {"molecule": "CCC(=O)Nc1cccc(C(=O)OCc2cc(=O)n3nc(CC)sc3n2)c1", "Potency": "inactive"}, {"molecule": "Cc1cccc(-n2c(SCC(N)=O)nc3c(oc4ccccc43)c2=O)c1", "Potency": "inactive"}, {"molecule": "COc1ccc(CNC(=O)Cn2nnc(-c3ccccc3F)n2)cc1", "Potency": "inactive"}, {"molecule": "C#CCOc1ccc(C2CC(=O)Nc3c2c(C)nn3-c2nc(C)cc(C)n2)cc1", "note": "(stereo unspecified)", "Potency": "inactive"}, {"molecule": "Cc1ccc(F)cc1S(=O)(=O)N1CCC(c2nc3ccccc3s2)CC1", "Potency": "inactive"}, {"molecule": "CCN(C(=O)Cn1c(=O)nc(-c2ccccc2)c2cc(Cl)ccc21)c1cccc(C)c1", "Potency": "inactive"}, {"molecule": "CC(C)S(=O)(=O)c1oc(-c2ccc(F)cc2)nc1S(=O)(=O)c1ccc(F)cc1", "Potency": "inactive"}, {"molecule": "Cc1ccc(-c2onc(C)c2C)cc1S(=O)(=O)Nc1ccccn1", "Potency": "inactive"}, {"molecule": "C=Cc1ccc(Cn2c(C(=O)O)c(CNC3CCCC3)c3ccc(C)cc32)cc1", "Potency": "inactive"}, {"molecule": "COc1ccc(-c2cccc(NS(=O)(=O)c3cc(C)c(OC)c(C)c3C)c2)nn1", "Potency": "inactive"}, {"molecule": "Cc1cc(OCC(=O)Nc2ncn[nH]2)c(C)c(C)c1Br", "Potency": "inactive"}, {"molecule": "CC(C)[C@H]1CC[C@@H](C)C[C@H]1O", "Potency": "inactive"}, {"molecule": "Cc1cc(C)cc(NC(=O)c2cnc3sc(N4CCCC4)nn3c2=O)c1", "Potency": "inactive"}, {"molecule": "Cc1ccc(-c2cn3c(n2)sc2cc(C(=O)NCCCc4ccccc4)ccc23)cc1", "Potency": "inactive"}, {"molecule": "COc1ccc(Cc2nc3ccc(C(=O)NCc4ccccc4C)cc3o2)cc1", "Potency": "inactive"}, {"molecule": "Cc1ccc(N(C)C(=O)C2CCN(S(=O)(=O)c3ccc4c(c3)CCCN4C(=O)C3CCC3)CC2)cc1", "Potency": "inactive"}, {"molecule": "CSc1nc(Nc2ccc(F)cc2)cc(-c2ccccc2)n1", "Potency": "inactive"}, {"molecule": "COc1ccc(CCn2c3c(c(=O)[nH]c2=S)CN(C(C)C)CN3)cc1OC", "Potency": "inactive"}, {"molecule": "CC(C)CC(NS(=O)(=O)c1ccc2c(c1)oc(=O)n2C)C(=O)NCc1ccccc1Cl", "note": "(stereo unspecified)", "Potency": "inactive"}, {"molecule": "O=S(=O)(Nc1cccc2cccnc12)c1cccc2cccnc12", "Potency": "inactive"}, {"molecule": "Oc1ccc(Cl)cc1C1C=C(c2ccc3c(c2)OCO3)NC(c2ccc(F)c(Br)c2)N1", "note": "(stereo unspecified)", "Potency": "inactive"}, {"molecule": "CCOC(=O)c1cccc(NC(=O)C(Cc2ccccc2)NS(=O)(=O)c2cccc3nsnc23)c1", "note": "(stereo unspecified)", "Potency": "inactive"}, {"molecule": "CCCSc1ncc(Cl)c(C(=O)Nc2sc3c(c2C(=O)NCCOC)CCCC3)n1", "Potency": "inactive"}, {"molecule": "COc1cc(OC)cc(C(=O)Nc2ccc3nc(Nc4cccc(C(F)(F)F)c4)cc(C)c3c2)c1", "Potency": "inactive"}, {"molecule": "CCNS(=O)(=O)c1ccc(NC(=O)CSc2nc(-c3ccco3)cc(C(F)(F)F)n2)cc1", "Potency": "inactive"}, {"molecule": "COc1ccccc1CNC(=O)Cn1nc(C)c2nn(-c3ccc(Cl)cc3)c(C)c2c1=O", "Potency": "inactive"}, {"molecule": "CCS(=O)(=O)N(C)[C@@H]1c2cc(C#N)ccc2OC(C)(C)[C@H]1O", "Potency": "inactive"}, {"molecule": "CC(=O)c1cccc(NC(=O)CSc2nc3c(c(=O)[nH]2)CCC3)c1", "Potency": "inactive"}, {"molecule": "O=C(Nc1cc(C(F)(F)F)ccc1Cl)c1ccc2c(c1)CCN2S(=O)(=O)c1ccccc1", "Potency": "inactive"}, {"molecule": "COc1ccc(C)cc1NC(=O)CCc1c(C)nn(-c2ccc(N3CCOCC3)nn2)c1C", "Potency": "inactive"}, {"molecule": "COc1cccc(CNCCSc2nnnn2C)c1OCc1ccccc1Cl", "Potency": "inactive"}, {"molecule": "Cc1ccc(CCNC(=O)C2CCN(c3nnc(-n4cccc4CNc4ccc(C)cc4)s3)CC2)cc1", "Potency": "inactive"}, {"molecule": "CC1CC2C3CCC4=CC(=O)C=C[C@]4(C)[C@@]3(F)[C@@H](O)C[C@]2(C)[C@@]1(O)C(=O)CO", "note": "(stereo partly specified)", "Potency": "inactive"}, {"molecule": "COc1ccc(CNC(=O)c2cc3c(=O)[nH]c4ccccc4c3s2)cc1", "Potency": "inactive"}, {"molecule": "O=C(Nc1ccc2c(c1)OCO2)c1cc(-c2cccc(Cl)c2)on1", "Potency": "inactive"}, {"molecule": "O=C(CSCc1cnn(-c2ccccc2)c1-n1cccc1)NCc1ccccc1Br", "Potency": "inactive"}, {"molecule": "COc1cccc(CNC(=O)c2ccc3c(c2)N(Cc2ccc(C(F)(F)F)cc2)C(=O)c2ccccc2S3)c1OC", "Potency": "inactive"}, {"molecule": "Cc1ccc(Cl)cc1N1CCN(S(=O)(=O)c2cc3[nH]c(=O)c(=O)[nH]c3cc2C)CC1", "Potency": "inactive"}, {"molecule": "COc1ccc(Cl)cc1NC(=O)C(C)Sc1nc2c(c(=O)[nH]1)CCCC2", "note": "(stereo unspecified)", "Potency": "inactive"}, {"molecule": "COc1ccc2ncc3c(-c4ccc(C)c(C)c4)nn(CC(=O)NC4CCCC4)c3c2c1", "Potency": "inactive"}, {"molecule": "O=S(=O)(NCC(c1ccccc1)N1CCc2ccccc21)c1ccccc1", "note": "(stereo unspecified)", "Potency": "inactive"}, {"molecule": "O=C1C[C@@H](c2ccc3ccccc3c2)N1S(=O)(=O)c1ccccc1[N+](=O)[O-]", "Potency": "inactive"}, {"molecule": "Cc1ccccc1C(=O)N(Cc1ccc(N(C)C)cc1)CC1CCCO1", "note": "(stereo unspecified)", "Potency": "inactive"}, {"molecule": "O=S(=O)(c1ccc2nc(N3CCN(c4cccc(Cl)c4)CC3)ccc2c1)N1CCCCC1", "Potency": "inactive"}, {"molecule": "Cc1ccc(-n2ncc(C(=O)N(C)Cc3ccccc3)c2-n2cccc2)cc1", "Potency": "inactive"}, {"molecule": "O=C1CC(c2ccccc2)CC2=C1C(c1ccco1)n1nc(C(F)(F)F)nc1N2", "note": "(stereo unspecified)", "Potency": "inactive"}, {"molecule": "Cc1cccc(C(=O)NCCc2nc3ccccc3n2Cc2ccccc2Cl)c1", "Potency": "inactive"}, {"molecule": "CCOc1ccccc1NC(=O)Cn1c(=O)n(-c2cccc(C)c2)c(=O)c2c1c1cc(OC)ccc1n2C", "Potency": "inactive"}, {"molecule": "Cc1nc(SCC(=O)N2CCN(c3ccccc3)CC2)[nH]c(=O)c1C", "Potency": "inactive"}, {"molecule": "Cc1cc(OC(C)C(=O)Nc2sc3c(c2C(N)=O)CCCC3)ccc1Cl", "note": "(stereo unspecified)", "Potency": "inactive"}, {"molecule": "CCOC(=O)c1c(C)[nH]c(CCC(=O)NCCCN2CCN(c3cccc(Cl)c3)CC2)c1C", "Potency": "inactive"}, {"molecule": "CSc1ccccc1N1CCN(CCCCCC(=O)NC2CCCc3ccccc32)CC1", "note": "(stereo unspecified)", "Potency": "inactive"}, {"molecule": "C=CC1(C)CC(=O)C2(O)C(C)(O1)C(OC(C)=O)C(O)C1C(C)(C)CCC(O)C12C", "note": "(stereo unspecified)", "Potency": "inactive"}, {"molecule": "O=C(Nc1c(C(=O)N2CCN(c3ccc(F)cc3)CC2)oc2ccccc12)c1ccco1", "Potency": "inactive"}, {"molecule": "O=C1C2C(c3ccccc3)CC=CC2C(c2ccoc2)N1Cc1ccccc1", "note": "(stereo unspecified)", "Potency": "inactive"}, {"molecule": "O=C(NCCc1ccccc1)c1ccc2c(c1)N(Cc1ccc(F)cc1)C(=O)c1ccccc1S2(=O)=O", "Potency": "inactive"}, {"molecule": "Cc1ccccc1CSc1nc2c([nH]c3ccccc32)c(=O)n1C", "Potency": "inactive"}, {"molecule": "COc1ccc(C2CC(O)(c3ccccc3)Oc3cc(C)cc(C)c32)cc1", "note": "(stereo unspecified)", "Potency": "inactive"}, {"molecule": "CCC(=O)N1CCc2cc(Br)cc(S(=O)(=O)CCC(=O)NCCc3ccc(OC)c(OC)c3)c21", "Potency": "inactive"}, {"molecule": "Cc1ccc(-n2c3nc(=O)[nH]c(=O)c-3cc3c(Cl)cccc32)cc1", "Potency": "inactive"}, {"molecule": "Cn1c(C(=O)N2CCC(C(=O)N3CCN(c4ccccc4)CC3)CC2)cc2sccc21", "Potency": "inactive"}, {"molecule": "CC1CCCCN1S(=O)(=O)c1ccc(F)c(C(=O)Nc2ccccc2C(F)(F)F)c1", "note": "(stereo unspecified)", "Potency": "inactive"}, {"molecule": "Cc1ccc2nc(/C(C#N)=C/c3ccc(-c4ccc(C(=O)OC(C)C)cc4)o3)[nH]c2c1", "Potency": "inactive"}, {"molecule": "CC(C)c1ccc2oc(-c3cc(NC(=O)c4cccs4)ccc3Cl)nc2c1", "Potency": "inactive"}, {"molecule": "Nc1ncnc2c1ncn2C1CC(O)C(CO)O1", "note": "(stereo unspecified)", "Potency": "inactive"}, {"molecule": "COc1ccc(C2Nc3ccc(NC(=O)COC(C)=O)cc3C(=O)N2Cc2ccccc2)cc1COc1ccc(NC(C)=O)cc1", "note": "(stereo unspecified)", "Potency": "inactive"}, {"molecule": "CCOc1ccc(NC(=O)CC2C(=O)N(c3cccc(OC)c3)C(=O)N2C2CCCCC2)cc1", "note": "(stereo unspecified)", "Potency": "inactive"}, {"molecule": "COc1cc(OC)cc(C(=O)Nc2c(C(=O)Nc3ccc(F)cc3)oc3ccccc23)c1", "Potency": "inactive"}, {"molecule": "COc1cccc(N=C2SC(C(=O)Nc3cccc(Cl)c3)CC(=O)N2C)c1", "note": "(stereo unspecified)", "Potency": "inactive"}, {"molecule": "CCc1cc2c(cc3c(=O)n(CC(=O)NCc4cccc(Cl)c4)nc(CC)n32)s1", "Potency": "inactive"}, {"molecule": "CSc1ccc(CCNC(=O)c2cc(C)nc3c2c(C)nn3-c2cccc(F)c2)cc1", "Potency": "inactive"}, {"molecule": "COC(=O)c1cccc(Cn2nnc3sc4c(c3c2=O)CCC(C(C)(C)C)C4)c1", "note": "(stereo unspecified)", "Potency": "inactive"}, {"molecule": "O=C(c1ccc(F)cc1)C1CCN(CCCCc2ccccc2)CC1", "Potency": "inactive"}, {"molecule": "Cc1cc2oc(C(=O)N(Cc3ccc(Cl)cc3)Cc3ccco3)c(C)c2cc1Cl", "Potency": "inactive"}, {"molecule": "COc1ccc(OC)c(-n2nnc3c(sc4nc(C)c(Br)c(C)c43)c2=O)c1", "Potency": "inactive"}, {"molecule": "CCCN1CCN(CCCNC(=O)c2ccc3nc(Cc4ccccc4)oc3c2)CC1", "Potency": "inactive"}, {"molecule": "Cc1c(CCNC(=O)c2ccc(C(F)(F)F)cc2)sc2nc(-c3ccc(F)cc3)nn12", "Potency": "inactive"}, {"molecule": "CCN(CC)CCNC(=O)c1cc2c(=O)oc3ccc(C)cc3c2s1", "Potency": "inactive"}, {"molecule": "COC(=O)c1cc2occc2n1Cc1nc(-c2ccc(C)cc2)oc1C", "Potency": "inactive"}, {"molecule": "COc1ccc(-c2c(C)c3ccc(O)c(CN4CCCC4)c3oc2=O)cc1OC", "Potency": "inactive"}, {"molecule": "Cc1ccc(C)c(N2CCN(C(=O)Cn3nc(C)c4sc5ccccc5c4c3=O)CC2)c1", "Potency": "inactive"}, {"molecule": "NC(=O)CSc1nc2c(oc3ccccc32)c(=O)n1Cc1ccccc1", "Potency": "inactive"}, {"molecule": "Cc1cccc(NC(=O)CSc2ncc(-c3ccccc3)[nH]2)c1C", "Potency": "inactive"}, {"molecule": "O=S(=O)(c1cccc(C(F)(F)F)c1)N1CCN(c2nc(-c3cccs3)nc3ccccc23)CC1", "Potency": "inactive"}, {"molecule": "COCCNS(=O)(=O)c1cc(-c2nn3c(C)nnc3c3ccccc23)ccc1C", "Potency": "inactive"}, {"molecule": "CN1C(=O)c2[nH]nc(-c3ccc(F)cc3)c2C1c1ccccn1", "note": "(stereo unspecified)", "Potency": "inactive"}]}]}
